Compound activity from PubChem BioAssay.
Dicer processing = inhibitors of Dicer pre-microRNA processing, primary screen, biochemical, cat-ELCCA, chemiluminescence; Endoribonuclease Dicer (Homo sapiens), Q9UPY3; cat-ELCCA pre-miR-21 Dicer processing; active compounds read high; z-score at 25 µM; 47,000 tested, 6% active; AID 1347074, 2019; in the data active = z-score above about 3, passing the limit was not always enough;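 note: plate controls were vehicle for no effect and no enzyme for full effect; higher signal means more uncleaved substrate so more Dicer inhibition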
Starred values were filed as active, the others as inactive. This is one part of a sample in which hits are shown more often than they occur.

SMILES | Dicer processing
COC(=O)C1=C(C)NC2=C(C(=O)CC(c3ccccc3Cl)C2)C1c1ccc(Br)cc1 (stereo not given) | -4.4
Cc1cc(C)c(OC(=O)/C=C/c2cccs2)c(C)c1 | -0.54
CCOC(=O)c1c(C)n(C)c2ccc(OCC(O)CN3CCN(C)CC3)cc12 (stereo not given) | 0.6
CS(=O)(=O)NCCc1ccc(S(N)(=O)=O)cc1 | 6.9*
COc1ccc2[nH]cc(CCNC3CC(=O)N(c4ccc(Br)cc4)C3=O)c2c1 (stereo not given) | 3.5*
CC12CCC3c4ccc(N)cc4CCC3C1CCC2=O (stereo not given) | 2.3
COc1ccc(C2NC(=O)NC2=O)cc1 (stereo not given) | 1.1
CCn1ccnc1C(O)c1ccc(C)cc1 (stereo not given) | 3.1*
COc1ccccc1C1CCN(S(=O)(=O)c2ccc(C)cc2)CC1 | -0.71
CS(=O)(=O)N1CCCc2ccccc21 | -0.37
NNC(=O)c1csc(N/N=C2\CCCc3ccccc32)n1 | 2.9
COC(=O)c1ccc(CN2C(=O)C(=O)c3ccccc32)o1 | 3.7*
COc1ccccc1-c1nnc(SCC#CCOC(=O)c2ccc(Cl)cc2)o1 | -1.2
O=C(Nc1ccc(Cl)cc1)n1nccc1C(c1ccccc1)c1ccccc1 | 2.6
Nc1ccc(-c2nc(-c3ccccc3)c3cc(N)ccc3n2)cc1 | 80
Cc1ccc(N2C(=O)SC(Nc3ccccc3C(=O)O)C2=O)cc1C (stereo not given) | 0.26
O=c1cc(-c2ccc(O)c(O)c2)oc2cc(O)cc(O)c12 | 12*
COc1ccc(OCCCCCCc2c(C)n[nH]c2C)cc1 | -0.68
Brc1cc(-c2ccccn2)sc1Sc1ccccc1 | 0.68
COC(=O)C1=C(C)NC2=C(C(=O)CC(c3ccc(F)cc3)C2)C1c1cn[nH]c1-c1ccccc1 (stereo not given) | -0.55
C=CCOC(=O)COc1ccc2c(c1)oc(=O)c1ccccc12 | 0.38
COc1ccc(NS(=O)(=O)c2ccc(NS(=O)(=O)c3ccc(Cl)cc3)cc2)cc1 | -0.09
COc1ccc(/C=C/c2nc3ccccc3n2C)cc1 | 1.1
O=S1(=O)C=C2C(C1)SC(=S)N2C1CCS(=O)(=O)C1 (stereo not given) | -2.8
Cc1cc(C(F)(F)F)n2nc(-c3ccc(Cl)cc3)cc2n1 | -0.29
SMILES | Dicer processing
Cc1ccc(C)c(Cn2c(=O)c3cnc4c(c(C)nn4C)c3n2C)c1 | -0.29
ON(Cc1cccc(C(F)(F)F)c1)Cc1cccc(C(F)(F)F)c1 | 16
CN(C)c1ccc(C2CC(=O)c3ccccc3N2)cc1 (stereo not given) | 2.4
O=c1[nH]c2ccc(S(=O)(=O)NC3CCCCC3)cc2[nH]1 | 4.7*
Cn1cnc([N+](=O)[O-])c1N1CCC(C(N)=O)CC1 | -1.6
O=C(/C=C/Sc1cc(Cl)ccc1Cl)c1ccc(F)cc1 | -0.92
COc1cccc(=O)c2c(C)n(-c3ccc(C(=O)O)cc3)c(C)c12 | 2.1
O=S1(=O)N=C(Nc2ccc(N3CCCCC3)c(Cl)c2)c2ccccc21 | 1.6
Cc1ccc(-c2nc(NC(=O)COc3ccc(Cl)cc3Cl)sc2C)cc1Cl | 2.1
COc1ccc(Oc2nc3c(c(=O)n(Cc4ccc(Br)cc4)c(=O)n3C)n2C)cc1 | 4.1*
OC1=C(O)c2nc3cc(F)ccc3nc21 | 3.1*
CCc1[nH]c(=O)cc2cc(OC)c(OC)cc12 | -5.7
c1ccc2c(c1)nc1n2CN(CCN2CCOCC2)CN1 | 3.2*
Cc1nn(Cc2n[nH]c(=S)o2)c(C)c1Br | 1.3
CC(C)(C)c1cc(C(=O)/C(C#N)=C/Nc2ccccc2)no1 | 1.5
Cc1onc(-c2ccccc2)c1C(=O)On1c(-c2ccccc2)nc2ccccc2c1=O | -0.31
CC(C)(C)NC(=O)NC(=O)c1ccc(Oc2ccc(C(F)(F)F)cc2[N+](=O)[O-])cc1 | 3.8*
CC12CCC3C4=C(CCC3C1CC[C@]2(C)O)CC(=O)CC4 (stereo not given in full) | -1.4
Cc1c(Br)sc2sc(-c3ccn[nH]3)c(C)c12 | -0.6
CCN(CC)CC#CC(O)(c1ccccc1)c1ccccc1 | 0.86
COC(=O)c1ccc(C(=O)OC)c(NC(=O)C2CC3CCC2C3)c1 (stereo not given) | 4.3*
COC(=O)c1ccc(OCC(F)(F)F)nc1 | -0.41
CC(C)S(=O)(=O)C/C(N)=N/OCc1cccc(Cl)c1 | -2.8
COC(=O)C(Cc1ccc(Cl)cc1Cl)Sc1ccc(Cl)cc1 (stereo not given) | 0.75
CCCCNC(=S)N(CCC#N)C1CCCCC1 | -0.62
SMILES | Dicer processing
COc1cc2c(cc1OC)CN(C(=O)CSc1nnc3ccccn13)CC2 | -0.05
CN1CCOc2ccc(S(=O)(=O)NC3CCCCNC3=O)cc21 (stereo not given) | 0.49
Cn1nc(-c2ccc(S(=O)(=O)NCC(=O)NNS(=O)(=O)c3ccc(Cl)cc3)s2)cc1C(F)(F)F | 0.13
Cc1ccc(-c2oc3ccc(C)cc3c(=O)c2O)cc1 | -2.2
CN(C)C(=O)C12CCC(C)(C(=O)C1)C2(C)C (stereo not given) | 3.1*
CCCCSc1nnc2c(n1)OC(CC)=Nc1ccccc1-2 | -0.65
COc1ccc(/C=C2/N=C(C)OC2=O)cc1 | -0.48
COc1ccc2nc(C)cc(Nc3ccccc3OC)c2c1 | 3.3*
Cn1cc([N+](=O)[O-])c(C(=O)Nc2cccc(Br)c2)n1 | 1.5
CCOC(=O)Cc1csc(NS(=O)(=O)c2cc(C)c(Cl)cc2Cl)n1 | -1.1
Cc1ccc(-c2nc3c4c5c(sc4ncn3n2)C(C)(C)NC(C)(C)C5)cc1 | 1.5
CC(C)(C)C1CCc2nc(N)c3c(=O)oc4ccccc4c3c2C1 (stereo not given) | 5*
C=CCN1C(=O)SC(CC(=O)O)C1=O (stereo not given) | -0.77
O=C(COc1ccc(Cl)cc1)NC1CCSC1=O (stereo not given) | 0.2
CC(C)(C)c1ccc(-c2nc3ccccc3c(=O)o2)cc1 | 1.4
CC(Nc1ncnc2ccccc12)C(=O)O (stereo not given) | 3.3*
CC(=O)c1cc2c(cc1Br)OCCCO2 | 0.1
CCc1nc2ccccc2n1CC(O)COc1ccc(Cl)cc1 (stereo not given) | -0.72
COc1ccc(OCc2nc(N)nc(SC)n2)cc1 | -1.4
C=CCOC(=O)C1=C(C)NC2=C(C(=O)CCC2)C1c1cccc(Br)c1 (stereo not given) | -0.02
COc1cc2cc(C(=O)N3CCN(c4cc(C)nc5ccccc45)CC3)c(=O)oc2cc1OC | 2.7
CN(C)C(=O)C(=O)c1c[nH]c2ccc(Br)cc12 | 0.74
COc1cc(OC)cc(-c2nc3n(n2)C(c2ccccc2)C2=C(CCCC2=O)N3)c1 (stereo not given) | 2.4
Cc1sc2nc(C)n(/N=C/c3ccc4c(c3)OCO4)c(=O)c2c1C | 6.4*
COc1ccc(-c2nc(-c3ccccc3)no2)cc1OC | -0.64
C=CCn1c(SCC(=O)c2ccccc2)nc2sc3c(c2c1=O)CCC(C)C3 (stereo not given) | -0.13
Cc1ccc(S(=O)(=O)N2CCN(S(=O)(=O)N3CCOCC3)CC2)c(C)c1 | -1.9
